Measurements: PubChem BioAssay AID1745847 (National Center for Advancing Translational Sciences (NCATS), 2022)
Hit rate of the full screen: of about 2,100 compounds, about 670 (32%) were called active. Another 50% or so got no clear call; they are omitted. The list shows a part of the results. Unmarked numbers belong to inactive results. The call rests on the fitted dose curve; in most records, active means well fitted inhibition curve with a large enough effect; inconclusive means small, poorly fitted or top-dose-only effect; inactive means no such curve, though single readings can be large or run the other way.

assay: CMV-Luciferase Counterscreen for Inhibitors of ATXN expression; conditions: HEK-293 CMV-luciferase reporter, luminescence, 24 h; series mostly up to 57.5 µM; activity change, negative = inhibition: at the top concentration; further: nearly all actives have a fitted effect of over 55% in size
On the % scale 0 is the no-effect control and ±100 the full control effect; potency means the concentration at half of the fitted maximal effect.

| SMILES | Potency | activity change, negative = inhibition |
| --- | --- | --- |
| NNc1ncnc2scc(-c3ccc(Cl)cc3)c12 | 25.1 µM (active) | – |
| Cc1cc(C)c(C(=O)N2CCCC(N3CCN(c4cccc(C(F)(F)F)c4)CC3)C2)o1 (stereo unspecified) | 3.55 µM (active) | – |
| CNc1ccccc1C(=O)OC(C)C(=O)Nc1ccc(Cl)cn1 (stereo unspecified) | – | 94.6% [at 11.4 µM] |
| Cc1ccc(NS(=O)(=O)c2ccc(NC(=O)C(C)Sc3ccc(Cl)cc3)cc2)c(C)c1 (stereo unspecified) | 25.1 µM (active) | – |
| COc1ccc(-c2cc(NC=O)c3ncc(-c4cccc(C(=O)NCCN(C)C)c4)n3c2)cc1 | – | -9.37% |
| CCCCC(=O)NC(c1ccccc1)c1ccc2cccnc2c1O (stereo unspecified) | 3.98 µM (active) | – |
| CC(C)C[C@H](NC(=O)c1[nH]cnc1C(=O)Nc1ccc(CNC(=O)OC(C)(C)C)cc1)C(=O)OCc1ccccc1 | – | -24.4% [at 11.4 µM] |
| C/C(=N\N=C(N)N)c1ccc(Cl)cc1Cl | – | -27.5% |
| CC[C@@H]1C(c2cccc(Cl)c2)=NN(c2ccc(Br)cc2)[C@H]1C(=O)N1CCOC1=O | – | 3.07% |
| N#CCc1nc2ccccc2c(=O)[nH]1 | – | -6.07% |
| O=C(COc1ccccc1Cl)Nc1ccc(N2CCN(C(=O)c3ccccc3)CC2)cc1 | 3.55 µM (active) | – |
| CCN1CCN(c2ccc(S(=O)(=O)N3CCCCC3)cc2NC(=O)c2ccc([N+](=O)[O-])s2)CC1 | 3.16 µM (active) | – |
| COc1cc(OC)cc(-c2cc3nc(C)c(CCC(=O)NCc4ccccc4)c(C)n3n2)c1 | 11.2 µM (active) | – |
| O=C(Nc1cccc2cccnc12)c1csc(COCCO)n1 | – | 4.19% |
| Cc1cccc(/C=C/C(=O)c2ccc([N+](=O)[O-])o2)c1 | 3.55 µM (active) | – |
| NC(=O)CC(NC(=O)Cc1ccc(Br)cc1)c1ccc(NC2CCCC2)c([N+](=O)[O-])c1 (stereo unspecified) | 3.16 µM (active) | – |
| O=C(NCc1ccco1)c1ccc(-c2cccc(Cl)c2)o1 | – | 34.1% |
| Cn1nnnc1Sc1ncnc2scc(-c3cccc(S(C)(=O)=O)c3)c12 | 14.1 µM (active) | – |
| O=C(Nc1cccc2c1CCCC2)c1cc([N+](=O)[O-])ccc1Cl | 6.31 µM (active) | – |
| Cc1cc(O)c(C(C)C)cc1N=Cc1ccccc1[N+](=O)[O-] | – | -23.9% |
| CC1(C)c2[nH]c3ccccc3c2C[C@H]2C(=O)N(Cc3cccc(F)c3)C(=O)N21 | 20 µM (active) | – |
| CCOC(=O)c1c(-c2ccccc2)oc2ccc(OCC(=O)NN)cc12 | 28.2 µM (active) | – |
| CCN(CC)c1ccc(/C=N/NC(=O)Cc2cccs2)c(O)c1 | 2.82 µM (active) | – |

| SMILES | Potency | activity change, negative = inhibition |
| --- | --- | --- |
| Cc1ccc(C(=O)N/N=C/c2nc3ccccc3n2C)cc1 | – | -21.7% |
| Cc1cc(C)c(O)c(CN(C)Cc2cc(Cl)cc(Cl)c2O)c1 | 10 µM (active) | – |
| COc1ccc(C(=O)c2sc(Nc3ccccc3)nc2N)cc1OC | – | 129% |
| COc1ccc(OC)c(C(=O)/C=C/c2ccccc2C(F)(F)F)c1 | – | -8.72% [at 11.4 µM] |
| O=C(CSc1n[nH]c(-c2ccccn2)n1)Nc1ccc(Cl)cc1 | 0.794 µM (active) | – |
| CS(=O)(=O)Nc1cccc(NC(=O)c2cccc3c(-c4cccc(C(N)=O)c4)coc23)c1 | – | -17.1% |
| CCOC(=O)c1c(NC(=O)COC(=O)c2ccccc2NC)sc(C(=O)N(C)C)c1C | – | -21.4% [at 11.4 µM] |
| O=C(N/N=C\c1c(O)ccc2ccccc12)c1cncc(Br)c1 | 0.282 µM (active) | – |
| CC1(C(=O)NCc2ccccc2Br)CCN1C(=O)Cc1ccc(-c2ccccc2)cc1 (stereo unspecified) | 20 µM (active) | – |
| Cc1nc(N=C(N)N)nc2c(C)cccc12 | – | 17.6% |
| NC(=O)c1cc([N+](=O)[O-])ccc1NCc1ccc(N)cc1 | 6.31 µM (active) | – |
| CCC(C)(C)c1ccc(Oc2ccc(N)cc2)cc1 | 2 µM (active) | – |
| Cc1cc(C)c(C(=O)/C=C/c2ccc(C(C)C)cc2)c(=O)[nH]1 | 8.91 µM (active) | – |
| CCCCC(=O)NC(c1ccc(OC)c(OC)c1)c1ccc2cccnc2c1O (stereo unspecified) | 2.82 µM (active) | – |
| CCn1c2ccccc2c2cc(NC(=O)COC(=O)c3cc(S(=O)(=O)N4CCCCC4)ccc3Cl)ccc21 | – | 4.24% [at 11.4 µM] |
| Cc1ccc(OCCCC(=O)NNC(=O)c2ccccn2)cc1 | 11.2 µM (active) | – |
| Cc1ccc(-c2c(C#N)c(N)n3c(nc4ccccc43)c2C#N)cc1 | 7.08 µM (active) | – |
| O=C1CCCC(O)=C1C=NCc1ccccc1 | – | 6.36% [at 11.4 µM] |
| CCc1ccc(NC(=O)C2CCN(S(=O)(=O)c3ccc4c(c3)CC(C)N4C(C)=O)CC2)cc1 (stereo unspecified) | 3.16 µM (active) | – |
| Cc1ccc(-n2c(-c3ccccc3)c[n+]3c2CCc2ccccc2-3)c(C)c1 | 0.794 µM (active) | – |
| CCc1nc2c(OCc3ccc(Cl)cc3Cl)cccn2c1N(C=O)Cc1ccc(OC)cc1 | 3.16 µM (active) | – |
| COC(=O)N/N=C/c1cn(CC(C)COc2ccccc2)c2ccccc12 (stereo unspecified) | 17.8 µM (active) | – |
| O=C(CN1C(=O)c2ccccc2S1(=O)=O)Nc1ncc(Cl)cc1Cl | 3.16 µM (active) | – |

| SMILES | Potency | activity change, negative = inhibition |
| --- | --- | --- |
| CCCCC(=O)NC(c1ccc(N(C)C)cc1)c1ccc2cccnc2c1O (stereo unspecified) | 1.78 µM (active) | – |
| CCOP(=O)(OCC)C(Cc1ccccc1)N=C(c1ccccc1)c1ccccc1 (stereo unspecified) | 22.4 µM (active) | – |
| Cc1nnc(SC(C)C(=O)Nc2ccc(Cl)cn2)n1Cc1ccccc1 (stereo unspecified) | – | -4.16% |
| C=CCn1c(COc2ccccc2)nnc1SCC(=O)N/N=C/c1cc(Cl)ccc1O | – | -22.4% |
| O=C(N/N=C/c1ccc([N+](=O)[O-])s1)c1ccccc1 | 7.94 µM (active) | – |
| CC(C)=C1SC(N2CCN(c3ccc(C)c(Cl)c3)CC2)=NC1=O | – | 103% [at 11.4 µM] |
| CC(C)C[C@H](N)c1cn([C@@H](CCCCN)C(=O)N2CCNCC2)nn1 | – | -7.7% [at 11.4 µM] |
| O=[N+]([O-])c1cc(O)c2ncccc2c1 | 3.16 µM (active) | – |
| O=C(Nc1ccc(NC(=O)c2cccs2)cc1)c1ccc2c(c1)OCO2 | – | -7.86% [at 11.4 µM] |
| CC1CCCN(S(=O)(=O)c2ccc(C(=O)Nc3nnc(-c4ccccc4Cl)o3)cc2)C1 (stereo unspecified) | 1.26 µM (active) | – |
| O=c1cc(N2CCN(c3ccccc3)CC2)[nH]c(=O)n1C1CCCCC1 | – | 100% |
| Oc1cccc(C(Nc2nccs2)c2ccc3cccnc3c2O)c1 (stereo unspecified) | 2.82 µM (active) | – |
| N#C/C(=C\C=C\c1ccccc1[N+](=O)[O-])C(=O)NCc1ccccc1 | 3.16 µM (active) | – |
| N#CC1=C(N)N2C(=C(C#N)C1c1cccc(Br)c1)Nc1ccccc12 (stereo unspecified) | 3.55 µM (active) | – |
| CCN(CC)CCNC(=O)c1ccc(NC(=O)c2ccccc2-c2ccc(C(F)(F)F)cc2)cc1 | – | -16.1% |
| CC[n+]1c(/C=C/c2c[nH]c3ccccc23)ccc2cc(C)ccc21 | 35.5 µM (active) | – |
| COc1ccc2c(c1)CC(N1CCN(C)CC1)c1cc(OC)ccc1S2 (stereo unspecified) | 28.2 µM (active) | – |
| Oc1ccc(Cl)c2cccnc12 | – | -22.2% |
| CN(Cc1ccccc1)C(=O)c1ccc(NC(=O)C2CCN(C(=O)OC(C)(C)C)CC2)cc1 | 7.08 µM (active) | – |
| CCC1(O)C(=O)OCc2c1cc1n(c2=O)Cc2cc3cc(O)ccc3nc2-1 (stereo unspecified) | 0.891 µM (active) | – |
| Cc1ccc2[nH]c(O)c(N=NC(=O)C3CC3c3ccccc3)c2c1Br (stereo unspecified) | – | -21.9% [at 11.4 µM] |
| O=C1C=C(NCCc2cc(Br)c(O)c(Br)c2)C(=O)c2ncccc21 | 8.91 µM (active) | – |
| CCCc1nc(NC2CCCCC2)c(C#N)c2c1COC(C)(C)C2 | – | -15.4% [at 11.4 µM] |

| SMILES | Potency | activity change, negative = inhibition |
| --- | --- | --- |
| CC(=O)NC(c1cccs1)c1cc(Br)c2cccnc2c1O (stereo unspecified) | 4.47 µM (active) | – |
| CC(C)[C@H](CO)Nc1nc(NCc2ccc(S(N)(=O)=O)cc2)c2ncn(C(C)C)c2n1 | – | 41.8% [at 11.4 µM] |
| O=C(NN=Cc1ccc(O)cc1O)c1ccccc1NS(=O)(=O)c1cccs1 | 3.16 µM (active) | – |
| Cc1ccc(/C=C2\SC(=S)N(CCCC(=O)Nc3cc(C)on3)C2=O)cc1 | 3.55 µM (active) | – |
| CC1(C)C(C=C(Cl)Cl)C1C(=O)Nc1ccc([N+](=O)[O-])cc1 (stereo unspecified) | 20 µM (active) | – |
| CCCc1cc(=O)[nH]c(-n2[nH]c3c(c2=O)CCCC3)n1 | 12.6 µM (active) | – |
| CN(C)c1ccc(NC(=O)Nc2nc(C(N)C3CCCCC3)cs2)cc1 (stereo unspecified) | – | -22.2% |
| O=C(CSc1n[nH]c(-c2ccccn2)n1)Nc1ccc(F)cc1 | 8.91 µM (active) | – |
| Oc1ccc(C2CNCc3sccc32)cc1O (stereo unspecified) | – | -3.02% |
| CCOC(=O)C1CCN(C(=O)c2c(C)oc3c2C(=O)c2ccccc2C3=O)CC1 | 12.6 µM (active) | – |
| O=C(NN=Cc1ccccc1O)c1cccc([N+](=O)[O-])c1 | 3.98 µM (active) | – |
| Cc1c(CC(=O)NCCCC(=O)O)c(=O)oc2cc3c(cc12)CCC(C)(C)O3 | 11.2 µM (active) | – |
| Nc1nc(NCCCN2CCOCC2)nc(Nc2cccc(Cl)c2)c1[N+](=O)[O-] | – | -21.5% [at 11.4 µM] |
| CC(NC(=O)Nc1cccc([N+](=O)[O-])c1)(C(F)(F)F)C(F)(F)F | 17.8 µM (active) | – |
| Cc1cc(N2CCN(C)CC2)ccc1NC(=O)c1ccc(-c2ccc(Cl)cc2)o1 | – | -27.1% |
| OCCN(Cc1ccccc1)CC(O)COc1ccc(-c2ccccc2)cc1 (stereo unspecified) | – | -22.7% |
| CCN(CC)c1cc(C)c2cc(NC(=O)c3ccccc3OC)ccc2n1 | – | -29.6% |
| CN(C)CCNc1ncnc2c1sc1nc(N3CCOCC3)c3c(c12)CC(C)(C)SC3 | – | -18.2% |
| O=C(CN1CCOCC1)N/N=C/c1c(O)ccc2ccccc12 | 8.91 µM (active) | – |
| Cc1cc(=O)[nH]c(N=N/C(=N/Nc2ccccc2C)c2ccccc2)n1 | 1.58 µM (active) | – |
| COc1cccc2c1C(CO)N1C(C#N)C3CC(C(=O)O)C(C1C2)N3C (stereo unspecified) | – | -24.6% |
| Cc1cccc(N2CCN(C(=O)CC(NC(=O)c3ccccc3Cl)c3ccccc3)CC2)c1C (stereo unspecified) | 25.1 µM (active) | – |
